Not all results are given here.
aSyn 5UTR act: Activators working through SNCA 5'UTR binding (MLPCN) | alpha-synuclein 5'UTR reporter, activators screen | activity score, % (tested at 7.5 µM), hits read low | hit rate 7.1% among 300,000 | AID 1814; in the data active = activity score below about -60%
* marks the source's active call; other numbers are inactive results; + = active, no number.

SMILES	aSyn 5UTR act
CCC(=O)NC(/C=C/c1ccccc1)c1cc([N+](=O)[O-])c2cccnc2c1O (stereo not given)	-94*
CC(=O)c1c(C)[nH]c(C(=O)Nc2ccc(Cl)cc2)c1C	-195*
Cc1ccc(NC(=O)NC(=O)N(c2ccccc2)S(C)(=O)=O)cc1	-93*
O=C(Nc1ccc2c(c1)OCO2)c1ccccc1	-120*
COc1ccc(NC(=O)Nc2ccc(F)c(Cl)c2)cc1	-140*
NS(=O)(=O)c1ccc(N/N=C/C=C/c2ccccc2[N+](=O)[O-])cc1	-177*
N#C/C(=N\Nc1ccc(Br)cc1)C(=N)N1CCOCC1	-123*
CN(C)c1ccc(N=Nc2cccc(F)c2)cc1	-106*
Cc1cc(C(=O)N/N=C/C(Cl)=C/c2ccccc2)c(C)o1	-67*
COc1cccc(C(=O)Nc2ccc(C(F)(F)F)n(C)c2=O)c1	-71*
O=C(Nc1ccc2nc[nH]c2c1)c1ccco1	-74*
COc1ccc(NC(=O)Nc2ccc([N+](=O)[O-])cc2)cn1	-102*
O=C1NC(c2cccc(Br)c2)=N/C1=C\c1ccco1	-106*
Cc1cc(SCC(=O)N/N=C/c2ccc(O)cc2O)nc2ccccc12	58
Cc1ccc(-n2ncc3c(N4CCCC4)ncnc32)c(C)c1	-114*
C=CCn1c(=O)c2ccccc2n2c(Sc3nnnn3-c3ccccc3)nnc12	-74*
Cc1ccsc1/C=C1\CCc2ccccc2C1=O	-165*
Oc1ccc(-c2nnc(SCc3ccccc3)o2)cc1	-138*
O=C1CS/C(=N/N=C/c2ccccc2)N1Cc1ccco1	-81*
CN(C)c1ccc(-c2nnc(-c3ccc(S(=O)(=O)C(F)F)cc3)o2)cc1	-63*
Cc1cc(C)c2cc(CN(CCO)C(=O)Nc3ccc(Cl)cc3)c(=O)[nH]c2c1	53
COc1ccccc1OCc1cc(C(=O)N2CCCC(OCc3cccnc3)C2)no1 (stereo not given)	-134*
COc1ccc(NC(=O)Nc2cccc(OC)c2)cc1	-134*
Cc1cc(C(=O)Nc2sc3c(c2C#N)CCCCC3)cs1	-94*
Cc1cccc(NC(=O)c2cc3ccccc3c(=O)o2)n1	-191*
SMILES	aSyn 5UTR act
CC(=O)Nc1cccc(/C(C)=N/Nc2nc3ccccc3s2)c1	-224*
COc1ccccc1-n1cc2c([N+](=O)[O-])cc([N+](=O)[O-])cc2n1	-69*
O=C(CCc1ccccc1)NC(c1cccs1)c1cc(Cl)c2cccnc2c1O (stereo not given)	88
Cc1ccc(C(=O)N(C)c2nnc(-c3ccncc3)s2)cc1	-107*
COC(=O)CNc1c(-c2ccccn2)nc2ccc(Br)cn12	-83*
COc1cc(/C=C/[N+](=O)[O-])ccc1OC(=O)/C=C/c1ccc(F)cc1	-72*
N=C1C(c2nc3ccccc3[nH]2)=C(O)CN1c1ccc(F)cc1	-65*
CC(=O)c1ccc(NC(=O)CSc2nc(=O)cc(N)n2-c2ccccc2)cc1	-143*
O=C(COc1ccc2ccccc2c1Br)Nc1ccncc1	-84*
CC(=Nc1ccc(C)c(C)c1)C1=C(O)CSC1=O	-122*
CCOc1ccc(N=C2NC(=O)S/C2=C\c2ccc(N(C)C)cc2)cc1	-129*
O=C(Nc1ccc2c(c1)CCC2)Nc1ccc(F)cc1F	-129*
COc1ccc(OCCOC(=O)c2cccs2)cc1	-66*
Cc1ccc(-n2nc(C)c3c(C)c(CCC(=O)Nc4ccc(CN5CCCC5)cc4)c(C)nc32)cc1	104
O=C(CSc1nnc(NC(=O)c2ccccc2Cl)s1)Nc1ccc2c(c1)oc1ccccc12	-144*
C/C(=N\Nc1cccc2cccnc12)c1ccccc1O	-204*
O=C(Nc1nc2ccc(Cl)cc2s1)c1ccc(Br)o1	-237*
Cc1cccc(-n2ncc3c(N)ncnc32)c1	-74*
CC(=O)c1cccc(NC(=O)CSc2ccc(-c3ccc4c(c3)OCO4)nn2)c1	-87*
O=C1NC(=Nc2ccccc2)S/C1=C/c1cccs1	-117*
COc1ccc(C(=O)NCCn2cc(SCC(=O)Nc3nnc(C)s3)c3ccccc32)cc1	-69*
Cc1csc(NC(=O)c2ccc3c(=O)n4c(nc3c2)CCCCC4)n1	-139*
CCCCCCCC(=O)Oc1ccc(C(=O)Nc2cc(C)on2)cc1	-93*
Cc1cc(C)n(CC(O)COc2ccc3ccccc3c2)n1 (stereo not given)	-114*
O=C(Nc1ccc(F)cc1F)Nc1csc2ccccc12	-67*
SMILES	aSyn 5UTR act
Cc1ccc(C2=NNC(C(O)C(O)C(O)CO)S2)cc1 (stereo not given)	-66*
Cc1nc(Nc2ccccc2)sc1C	-112*
O=C(c1cc2cc(Br)ccc2[nH]1)N1CCc2ccccc21	-76*
Cc1ccc(Nc2nc(/N=C/N(C)C)n[nH]2)cc1C	-79*
C=CCN(C(=O)CSC1=NC(=O)CN1C(C)=O)c1nc(C)c(-c2ccccc2)s1	-118*
O=C(Nc1ccc2oc(-c3cccnc3)nc2c1)c1ccc(Br)o1	-113*
COc1ccc(C2=CC(c3ccc(F)cc3)n3nnnc3N2)cc1 (stereo not given)	-130*
Cc1ccccc1C(=O)Nc1ccc(Cl)cn1	-114*
COc1ccc([N+](=O)[O-])cc1N/C(=N/S(=O)(=O)c1ccccc1)c1ccccc1	-70*
O=c1c(-c2nc3ccccc3s2)cccn1Cc1ccccc1	-87*
CN(CC(=O)Nc1ccccc1Cl)C(=O)COC(=O)c1nc(Cl)c(Cl)c(Cl)c1Cl	-129*
COc1cccc(COc2cc3ccccc3nc2C)c1	-96*
COC(=O)N1N=C(c2ccc(Br)cc2)CC1(O)C(F)(F)F (stereo not given)	-126*
CCOc1ccc(NC(=S)NC(=O)c2c(Br)cnn2C)c([N+](=O)[O-])c1	-115*
Cc1nc(N)nc(N)c1CCCc1ccc(Cl)c(Cl)c1	92
Cc1ccc(C)c(NC(=S)c2nc3ccccc3s2)c1	-258*
O=C(/C=C/c1ccc2c(c1)OCO2)c1ccc[nH]1	-279*
Cn1c(SCc2ccc(C#N)cc2Cl)nc2ccccc21	-176*
O=C(N/N=C1\C(=O)c2cccc3cccc1c23)c1ccc(O)cc1	-137*
CC(=Nc1cc(C(=O)c2ccccc2)ccc1N)C1=C(O)CC(C)(C)CC1=O	-76*
O=C(CCl)N(c1ccccc1)C1CCS(=O)(=O)C1 (stereo not given)	-109*
CCc1ccc(NC(=O)C(=O)NCC2CCCO2)cc1 (stereo not given)	-137*
Nc1nc(-c2ccc(Br)cc2)cs1	-99*
Cc1cc(C(=O)CN2CCCCC2)c(C)n1-c1ccc(F)cc1	-129*
CSc1ccc(-c2nnn(Cc3ccc(C)cc3)n2)cc1	-168*
SMILES	aSyn 5UTR act
O=C1NC(=O)/C(=C\c2ccc(Oc3cnccn3)cc2)S1	-191*
CN1CCN(S(=O)(=O)c2cccc(C(=O)Nc3sc4c(c3-c3nc5ccccc5[nH]3)CCCC4)c2)CC1	-109*
C(=N\C(/N=C/c1ccco1)c1ccco1)/c1ccco1	-68*
CN(C)c1ccc(NC(=O)c2ccc(COc3cccc(Cl)c3)o2)cc1	-112*
COc1ccc(CNc2nc3ccccc3n2C)c(O)c1	-133*
CN1CCN(C2Cc3cc(Cl)ccc3Sc3cc(F)ccc32)CC1 (stereo not given)	101
CCC(CC)NC(=O)c1cc2c(C)nn(Cc3ccccc3Cl)c2s1	71
CCc1ccc(-c2csc(NC(=O)COC(=O)CCc3nc4ccccc4s3)n2)cc1	-109*
Clc1nccnc1N/N=C/c1ccc(Br)cc1	-106*
COc1ccc(NC(=O)n2nc(OC(=O)c3cccs3)cc2N)cc1	-84*
C/C(=N\N=c1/sc2ccccc2n1C)c1ccccn1	-122*
Cn1c(C(=O)NCC2CCCO2)cc2oc3ccccc3c21 (stereo not given)	-188*
C/C(=C\C(=O)c1ccc(C)cc1)Nc1cccc(O)c1	-284*
CC1CCC/C(=N\Nc2ccc(Cl)c(C(=O)O)c2)C1 (stereo not given)	-98*
CC1CCCCN1C(=O)c1cc(-c2ccc3c(c2)OCO3)on1 (stereo not given)	-87*
CCN(CC)S(=O)(=O)c1cc(NC(=O)Cn2ncc(Cl)c(Cl)c2=O)ccc1C	-99*
CCn1c(C)csc1=NC(=O)c1ccccc1O	-249*

High-throughput results as filed in PubChem BioAssay.
